Inconclusive results are not listed. Entries that show only a call come without a potency. Unmarked numbers belong to inactive results. The source made the active and inactive calls. Calls come from the whole dose curve.
assay: qHTS assay to identify small molecule agonists of the endoplasmic reticulum stress response signaling pathway - cell viability counter screen (AID 1159517); details: ESRE-bla HeLa viability, CellTiter-Glo luminescence, 5 h; series mostly up to 61 µM; note: nearly all actives have a fitted effect of over 50% in size
Excerpt: U.S. Tox21 Program National Center for Advancing Translational Sciences [NCATS] NIH Chemical Genomics Center [NCGC] U.S. Environmental Protection Agency [EPA] National Institutes of Environmental Health Sciences [NIEHS] National Toxicology Program [NTP] U.S. Food and Drug Administration [FDA] Tox21 Assay Overview: Endoplasmic Reticulum (ER) plays an important role in cellular signaling, protein folding/maturation, stress response, lipid biosynthesis, calcium storage and release etc. Under stress conditions, proteins in ER misfold or unfold, and leading to the expression of ER stress responsive genes. ER stress has been associated with a variety of pathophysiological conditions such as cancer, inflammation, neurodegenerative diseases, diabetes, ischemic heart disease etc. To identify the compounds that induce ER stress response, an ER stress reporter cell line, CellSensor ESRE-bla HeLa (Life Technologies, Carlsbad, CA) containing a beta-lactamase reporter gene under control of the Endoplasmic reticulum Stress Response Element (ESRE) was used to screen Tox21 10K compound library. The cytotoxicity of the Tox21 compound library against the ESRE-bla HeLa cell line was tested in parallel by measuring cell viability using the CellTiter-Glo assay in the same wells.
Tox21 Assay Protocol Summary: ESRE-bla HeLa cells were dispensed at 1,500 cells/6 uL of assay medium per well into black wall/clear-bottom 1536-well plates using a Multidrop Combi (ThermoFisher Scientific, Waltham, MA) dispenser. After the assay plates were incubated at 37 C and 5% CO2 for an overnight, 23 nL of compounds dissolved in DMSO, positive controls or DMSO only was transferred to the assay plate by a Pintool station (Kalypsys, San Diego, CA). The assay plates were incubated at 37 C and 5% CO2 for 5 hr. One uL of LiveBLAzer B/G FRET substrate (Life Technologies) was added using a FRD (Flying Reagent Dispenser, Aurora Discovery, San Diego, CA) and the plates were incubated at room temperature for 2 hr. Fluorescence intensity (405 nm excitation, 460 nm and 530 nm emissions) was measured using an Envision plate reader (PerkinElmer, Shelton, CT). For cytotoxicity, 4 ul/well of CellTiter-Glo reagent was added into the assay plates using an FRD. After 30 min incubation at room temperature, the luminescence intensity was measured using a ViewLux plate reader (PerkinElmer).
Potency is the fitted concentration of half-maximal effect.

Row | Compound | Potency | activity change, negative = cytotoxicity
1 | O=C(OCc1ccccc1)C(=O)OCc1ccccc1 | inactive | –
2 | COC(=O)C1CC(=O)C(C(=O)OC)CC1=O (stereo not given) | – | 4.71% [at 6.95 µM]
3 | FC(F)(F)c1ccccc1-n1ccnc1 | inactive | –
4 | CC(C)C[C@H](NC(=O)CNC(=O)[C@H](Cc1ccc(O)cc1)NC(=O)[C@H](CO)NC(=O)[C@H](Cc1c[nH]c2ccccc12)NC(=O)[C@H](Cc1cnc[nH]1)NC(=O)[C@@H]1CCC(=O)N1)C(=O)N[C@@H](CCCN=C(N)N)C(=O)N1CCC[C@H]1C(=O)NCC(N)=O (stereo in doubt) | inactive | –
5 | O=C(O)c1cc(Cl)cc([N+](=O)[O-])c1Cl | inactive | –
6 | O=C1CC(c2ccc(Cl)cc2)CC(=O)N1 | inactive | –
7 | CC(=O)NCc1c(I)c(NC(C)=O)c(I)c(C(=O)O)c1I | inactive | –
8 | BrCCCCCBr | inactive | –
9 | COc1nccnc1NS(=O)(=O)c1ccc(N)cc1 | inactive | –
10 | CNS(=O)(=O)CCc1ccc2[nH]cc(C3CCN(C)CC3)c2c1 | inactive | –
11 | O=C1c2ccccc2C(=O)N1CCl | inactive | –
12 | CC(C)(C)c1nnc(NS(=O)(=O)c2ccc(N)cc2)s1 | inactive | –
13 | Cc1ccc2c(c1)OCC(=O)CO2 | inactive | –
14 | CC(=O)/C=C/C1C(C)=CCC(C)C1(C)C (stereo not given) | inactive | –
15 | CCCCCCOc1ccccc1C(N)=O | inactive | –
16 | Cc1cc(Cl)c(C)cc1Cl | 54.9 µM (active) | –
17 | Cc1ccsc1/C=C/C1=NCCCN1C | inactive | –
18 | COc1ccc2c(c1OC)C(=O)O[C@@H]2[C@H]1c2c(cc3c(c2OC)OCO3)CCN1C | inactive | –
19 | COP(=O)(OC)OC(c1ccc(Cl)cc1)P(=O)(OC)OC (stereo not given) | inactive | –
20 | CCCCCCCCSCC | inactive | –

Row | Compound | Potency | activity change, negative = cytotoxicity
21 | Nc1ncnc(Nc2ccccc2)n1 | inactive | –
22 | OCCC(F)(F)C(F)(F)C(F)(F)C(F)(F)C(F)(F)C(F)(F)C(F)(F)C(F)(F)F | inactive | –
23 | Nc1ccc(S(=O)(=O)Nc2ccc(Cl)nn2)cc1 | inactive | –
24 | COc1cc2c(cc1OC)C(=O)CC2 | inactive | –
25 | CN(C)CCOCCO | inactive | –
26 | CCCN1C[C@H](CSC)C[C@@H]2c3cccc4[nH]cc(c34)C[C@H]21 | inactive | –
27 | CC1(C)S[C@@H]2[C@H](N=CN3CCCCCC3)C(=O)N2[C@H]1C(=O)O | inactive | –
28 | BrCc1cccc(Oc2ccccc2)c1 | inactive | –
29 | COc1ccc(S(=O)(=O)N2c3ccc(Cl)cc3[C@@](O)(c3ccccc3Cl)[C@H]2C(=O)N2CCC[C@@H]2C(N)=O)cc1OC | inactive | –
30 | CN1C(C)(C)CCCC1(C)C | inactive | –
31 | CCO[Si](CCCS)(OCC)OCC | inactive | –
32 | C[C@H](CCC(=O)O)[C@H]1CC[C@H]2[C@@H]3C(=O)C[C@@H]4CC(=O)CC[C@]4(C)[C@H]3CC(=O)[C@]12C | inactive | –
33 | N[C@@H](COP(=O)(O)O)C(=O)O | inactive | –
34 | CC(C)=CCOC(=O)c1ccccc1 | inactive | –
35 | O=C(Nc1ccc(Cl)c(Cl)c1)C1CC1 | inactive | –
36 | O=C(O)C(=O)Cc1ccccc1 | inactive | –
37 | CC(N)C(=O)OC(C)(C)Cc1ccc(Cl)cc1 (stereo not given) | inactive | –
38 | Cc1cc(C(C)(C)C)c(O)c(C)c1CC1=NCCN1 | inactive | –
39 | CCCCCCCCCCCCCC | inactive | –
40 | CC(CN)CC(C)(C)CCN (stereo not given) | inactive | –

— PubChem BioAssay (Tox21)
